According to ChEMBL document CHEMBL3988442, “University of Dundee, Small-Polar-MMV Screening Library” (2021):
Screen size: about 69,000 compounds; about 950 (1.4%) showed an effect of 50% or more. This is one part of a sample in which strong results are shown more often than they occur.

Tested on: Mycobacterium tuberculosis
Assay: Cornell M. t heat shock assay; also: in the data most compounds retested in dose-response had high values
Assay type: functional, organism-based
Parameters: dose or concentration left out as unconfirmed

SMILES | Percent Effect [%]
Cc1cnn(CC2CN(Cc3nccn3CC(F)(F)F)CCO2)c1 (configuration not stated) | -15.97
c1ccc(-c2nc(SCc3nnc(C4CC4)o3)n[nH]2)nc1 | 78.14
CCOc1ccc2nc(CN3CCC(CNC(C)=O)C3)ccc2c1 (configuration not stated) | 3.715
CN(C)C(=O)CN1CCc2ncnc(N(C)C)c2CC1.O=C(O)C(F)(F)F | 23.34
Cc1noc(NC(=O)c2ccc(Br)cc2)n1 | 103.7
Cc1ccc(CN(C(=O)NCCNC(=O)c2cccnc2)C(C)C)o1 | -12.97
COc1nn(C)c2c1CCCN(C(=O)c1cccc(C)n1)C2.O=C(O)C(F)(F)F | 26.28
CCCn1ccnc1CNC(=O)C1COc2cc(OC)ccc2C1 (configuration not stated) | 80.42
O=C(NCc1ccccn1)[C@@H]1COC[C@H]2CN(C3CCOCC3)C[C@H]21.O=C(O)C(F)(F)F.O=C(O)C(F)(F)F | 0.9957
CC(C)CN1CC[C@H](c2nnc(COc3ccc(F)cc3)o2)C1 | 15.46
O=C(O)c1ccc(SCC(=O)c2ccccc2)nc1 | 25.44
O=C(O)C(F)(F)F.O=C(O)C(F)(F)F.O=C(O)C(F)(F)F.c1cncc(CN2CCC3(CC2)CC(c2cccnc2)CO3)c1 (configuration not stated) | -27.59
CC(C)(O)CCc1cccc(C(=O)NCc2cnn3cccnc23)c1 | -5.166
CCN(Cc1ccc(C(C)=O)cc1)CC1CCOCC1 | 5.377
COc1c(CNC2CCCOc3ccccc32)c(C)nn1C (configuration not stated) | -2.184
CC(C)n1c(=O)nc2n1C(=O)N(c1ccc(Cl)cc1)C2 | 4.407
Cl.c1cc(CNCc2ccc(Cn3cncn3)cc2)c2c(c1)OCCO2 | -1.246
CCn1ccnc1CN1CCN(CCC(=O)NC2CCCCC2)CC1 | 24.85
c1ccc2c(c1)CCN(c1nc(-c3ccncc3)nc3c1CCNC3)C2 | 105.2
O=C(NC[C@H]1OC[C@@H]2CCN(Cc3ccco3)C[C@@H]21)c1ccnnc1.O=C(O)C(F)(F)F | -10.06
Cc1cccc(CN2CCCC2c2cncc(Nc3nncs3)n2)c1 (configuration not stated) | 96.91
Cc1ccc(N2CC[C@H]3O[C@H](C(=O)NCc4ccco4)CC[C@H]32)nn1.O=C(O)C(F)(F)F | -36.19

SMILES | Percent Effect [%]
CCN(Cc1ccc2cccc(O)c2n1)CC1CCCO1 (configuration not stated) | 84.2
Cc1cnn(CC2CCCN2Cc2noc(-c3ccccc3)n2)c1 (configuration not stated) | -2.457
CCc1cnc(CN(C)C2CCN(CCc3cccs3)C2)o1 (configuration not stated) | -5.267
CCNC(c1ccc(Br)cc1)c1cccnc1 (configuration not stated) | 0.8227
Cc1cnccc1-c1cnn(CCNC(=O)C(C)(C)C)c1C1CC1.Cl | -19.45
CCOc1ccc2c(c1)CN(Cc1nc3c(cnn3C)c(=O)[nH]1)CC2 | -1.196
CC(C)Oc1cccc(CNC(Cc2ccsc2)c2nccs2)c1.Cl (configuration not stated) | 2.523
CC(C)NC(=O)Nc1ccc2c(c1)ncn2CC(=O)NCCN(C)C | -0.1313
O=C(O)C(F)(F)F.O=C(O)C(F)(F)F.O=C1C[C@H]2[C@@H](CCN2C(=O)Cc2ccsc2)N1Cc1cccnc1 | -3.092
COc1cc(C(=O)Nc2nc(C)no2)ccc1C | 106.9
COc1ccc(CN2CCC3(CC2)CC(CC(=O)NC(C)C)CO3)cc1.O=C(O)C(F)(F)F (configuration not stated) | 0.5964
Cl.N[C@@H](Cc1ccccc1)c1nnc(S(=O)(=O)Cc2cccc(Cl)c2)o1 | -4.264
Cc1cccc(CN2CCC3(CC2)CN(c2cnn(C)c2)C(=O)CO3)n1.O=C(O)C(F)(F)F | -22.92
CCC(C)(N)c1nc(C(C)C)cc(=O)[nH]1.Cl (configuration not stated) | 7.893
CCCNC(=O)Cn1c(C)nn(C(C)(C)C)c1=O | 11.09
Cc1ccc(CNCc2nccn2C)c(OCC2CC2)c1 | 39.25
C=C/C=c1\c(=C/C)oc2c(NCc3ccccc3)nc(C)nc12 | 104.3
O=c1[nH]c(CCN2CCCCC2Cn2cccn2)nc2ccccc12 (configuration not stated) | 29.01
Cl.O=C(Nc1ccc(F)cc1)C(c1ccccc1)N1CCOCC1 (configuration not stated) | -22.41
c1ccc(Oc2ncccc2CNCc2ccccn2)cc1 | 69.15
Cc1nc(Nc2ncc(C)s2)cc(C2CCCN2S(C)(=O)=O)n1 (configuration not stated) | -9.231
Cc1cnn(CCNCc2csc(COc3ccccc3)n2)c1 | 103.7

SMILES | Percent Effect [%]
O=C(C1CCC1)N1C[C@@H]2CC[C@H](C1)N(S(=O)(=O)c1ccccc1)C2 | -12.74
Cn1ncc2c1CN(Cc1cccnc1)CC2COCC1CC1.O=C(O)C(F)(F)F.O=C(O)C(F)(F)F.O=C(O)C(F)(F)F (configuration not stated) | -6.244
CCN(CC)c1ccc2ccc(C(=O)N3CCCCO3)cn12.O=C(O)C(F)(F)F | 56.41
C1CCC(CN2Cc3nnn(CC4CC4)c3C(COCC3CC3)C2)C1.O=C(O)C(F)(F)F (configuration not stated) | 40.48
Cc1ccc(N2CCCC3(COCCN(c4ncccn4)C3)C2)nn1.O=C(O)C(F)(F)F (configuration not stated) | -5.221
COc1ccc(-c2cc3cccn(CC(=O)N4CCOCC4)c-3n2)cc1 | -34.2
O=S(=O)(N1CCOCC1)N1CCCC(c2ccccn2)C1 (configuration not stated) | -20.74
CCc1nnc2n1CC(CNCc1ccncc1)CC2 (configuration not stated) | 102.6
Cc1cc(NC(=O)CCc2ccsc2)n(C)n1 | 89.31
CCc1noc(CN2C[C@H]3CC[C@@H]2CN(C2Cc4ccccc4C2)C3)n1 | 18.74
COc1c[nH]c(C(=O)Nc2nc(C)cs2)cc1=O | 69.04
O=S(=O)(c1ccc2c(c1)OCCO2)N1CCc2ccccc2C1 | -4.595
CN(CCc1ccccn1)S(=O)(=O)N1CCCC1c1ccco1 (configuration not stated) | 16.77
COCCC(=O)N1CC[C@@H](N2CCOCC2)[C@@H]1Cc1ccccc1.O=C(O)C(F)(F)F | -10.34
Cc1noc(C)c1CN1C(=O)[C@H]2CC[C@@H]1CN(C(=O)c1cscn1)C2 | 9.12
COc1cccc(C(O)CNC(=O)CC2CCCCC2)c1 (configuration not stated) | 9.16
Cc1noc(C)c1CN(C)Cn1c(=O)oc2ccccc21 | -12.14
O=C(O)C(F)(F)F.O=C(O)C(F)(F)F.O=C(c1ccco1)N1C[C@@H]2OCCN(CCN3CCCC3)[C@@H]2C1 | -4.474
Cc1ccccc1C(=O)N1C[C@@H]2OCCN(c3ncccn3)[C@@H]2C1.O=C(O)C(F)(F)F | -16.98
Cc1cc(CN2CCC(CNC(=O)c3cnc(C)nc3C)C2)[nH]n1 (configuration not stated) | -10.7
COc1ccc(Cl)cc1C(C(=O)O)N(C)Cc1ccon1 (configuration not stated) | -13.11
CC(C)(C#N)C(=O)Nc1nccn1Cc1ccc(Br)cc1 | 102.4

SMILES | Percent Effect [%]
O=C(N[C@H]1CN(Cc2ccsc2)[C@@H]2CCCO[C@H]12)C1CC1.O=C(O)C(F)(F)F | 2.811
OCc1ccc(CN(CCCn2ccnc2)Cc2cccnc2)o1 | 13
Cc1ccc(-c2nc(CN3CCCC(Cn4cncn4)C3)cs2)o1 (configuration not stated) | 9.33
O=C(CN1CCN(c2ccc3nncn3n2)CC1)NC1CCCC1 | 59.84
CC(C)C(=O)N1CCC(n2nc(-c3ccco3)ccc2=O)CC1 | 1.271
CC1CCCCN1C(=O)CN1CCN(c2ccc3nncn3n2)CC1 (configuration not stated) | 5.269
CN1CCCC2(CCN(Cc3cncn3C3CCCCC3)C2)C1=O (configuration not stated) | 13.88
CCc1cc(N(C)Cc2cc[nH]n2)n2nc(C)c(C)c2n1 | 19.05
CC(=O)N1N=C(c2ccccc2)OC1C(=O)NCCc1ccc(C)cc1 (configuration not stated) | 30.4
CC(C)C(=O)Nc1cc(C(=O)NC2CC(C)(C)NC(C)(C)C2)nn1C | -49.16
O=C(O)C(F)(F)F.O=C1[C@H]2CN(Cc3nccs3)C[C@H]2CN1c1cncnc1 | -2.915
CCc1cc(=O)n(CCNC(=O)Nc2ccc(OC(F)(F)F)cc2)cn1 | 32.6
Cl.c1csc(-c2noc(C3CNC3)n2)c1 | 3.28
CC(C)c1ncc2c(n1)CN(Cc1noc(-c3ccccc3)n1)CC2 | 59.47
OCc1ccc(CN(CCCn2ccnc2)Cc2ccncc2)o1 | -4.525
CCc1c(C(=O)N2C[C@H]3CC[C@@H]2CN(c2cnccn2)C3)csc1C | -16.87
CC(C)N(C)Cc1cn2c(n1)CN(C(=O)Cc1ccccc1)CC2.O=C(O)C(F)(F)F | -8.481
O=C(CCc1ccsc1)NCC1CCN(c2ccccc2)C1 (configuration not stated) | 105.9
COc1ccc(F)cc1C(=O)N1C[C@H]2C[C@H](OC)C[C@H]2C1 | -3.804
COCCNC(=O)Cn1ccc2ccc(F)cc21 | 14.54
Cc1oncc1C(=O)N[C@@H]1CN(Cc2ccoc2)C[C@@H]2CCCO[C@@H]21.O=C(O)C(F)(F)F | 44.61
